For some assays here: Results with a measured potency or affinity are listed apart.
Columns and labels:
Parameters in all cases: scale not given: direction of the effect not stated beside the values
[1] = target: Protein translocase subunit SecA (Escherichia coli (strain K12)) (UniProt P10408); assay: Assay to Identify E. coli SecA ATPase Inhibitors; format: functional; conditions: 30 µM
[2] = target: T1, Ubiquitin-activating enzyme e1, putative (Leishmania donovani (strain BPK282A1)) (UniProt E9BSI1); assay: Leishmania donovani Ubiquitin Activating Enzyme (LdE1); format: functional; conditions: 30 µM
T1 sequence (whole entry): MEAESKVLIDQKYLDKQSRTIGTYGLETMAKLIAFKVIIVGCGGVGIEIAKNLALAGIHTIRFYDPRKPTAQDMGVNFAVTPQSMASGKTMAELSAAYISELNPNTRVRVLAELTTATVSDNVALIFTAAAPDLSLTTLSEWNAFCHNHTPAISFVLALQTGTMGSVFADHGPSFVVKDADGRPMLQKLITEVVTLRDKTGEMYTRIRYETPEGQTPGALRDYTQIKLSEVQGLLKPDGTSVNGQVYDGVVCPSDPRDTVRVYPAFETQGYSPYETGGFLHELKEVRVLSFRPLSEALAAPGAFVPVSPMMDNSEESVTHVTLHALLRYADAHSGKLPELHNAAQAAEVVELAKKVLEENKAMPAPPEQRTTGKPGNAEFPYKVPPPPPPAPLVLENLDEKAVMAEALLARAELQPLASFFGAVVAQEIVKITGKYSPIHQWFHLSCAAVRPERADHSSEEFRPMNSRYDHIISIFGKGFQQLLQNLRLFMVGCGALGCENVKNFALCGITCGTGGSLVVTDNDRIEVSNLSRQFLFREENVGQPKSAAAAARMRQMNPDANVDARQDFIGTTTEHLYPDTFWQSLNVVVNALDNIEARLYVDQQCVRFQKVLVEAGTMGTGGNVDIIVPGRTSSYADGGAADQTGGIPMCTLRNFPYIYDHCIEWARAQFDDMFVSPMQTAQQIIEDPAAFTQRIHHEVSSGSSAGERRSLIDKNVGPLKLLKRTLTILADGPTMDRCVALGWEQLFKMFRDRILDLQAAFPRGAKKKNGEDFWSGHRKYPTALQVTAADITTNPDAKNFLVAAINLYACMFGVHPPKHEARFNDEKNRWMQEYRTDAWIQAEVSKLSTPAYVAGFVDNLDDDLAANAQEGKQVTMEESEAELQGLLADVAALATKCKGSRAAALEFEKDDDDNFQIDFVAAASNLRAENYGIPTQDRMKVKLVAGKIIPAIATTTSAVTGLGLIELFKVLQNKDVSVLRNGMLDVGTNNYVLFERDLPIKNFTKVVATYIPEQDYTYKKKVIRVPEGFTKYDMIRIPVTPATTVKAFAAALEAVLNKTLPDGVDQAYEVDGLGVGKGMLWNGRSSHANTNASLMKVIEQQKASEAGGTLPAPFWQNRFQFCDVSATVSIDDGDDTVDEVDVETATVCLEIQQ

[3] = target: AMP-activated protein kinase, AMPK (Homo sapiens) (UniProt P54646+O43741+P54619+Q9UGJ0+Q9Y478+Q13131+Q9UGI9); assay: AMP-dependent Kinase enzyme assay. An in vitro enzyme assay that detects ADP turnover that is directly proportional to AMPK activity. This uses naive AMPK that is activated during the assay with MK-8722; format: functional; conditions: 30 µM
[4] = target: Sialic acid-binding Ig-like lectin 9 (Homo sapiens) (UniProt Q9Y336); assay: Hs-Siglec9 ALPHAscreen SOP 20170721; conditions: 10 µM
Chain of Sialic acid-binding Ig-like lectin 9 (Homo sapiens) (Q9Y336 whole entry): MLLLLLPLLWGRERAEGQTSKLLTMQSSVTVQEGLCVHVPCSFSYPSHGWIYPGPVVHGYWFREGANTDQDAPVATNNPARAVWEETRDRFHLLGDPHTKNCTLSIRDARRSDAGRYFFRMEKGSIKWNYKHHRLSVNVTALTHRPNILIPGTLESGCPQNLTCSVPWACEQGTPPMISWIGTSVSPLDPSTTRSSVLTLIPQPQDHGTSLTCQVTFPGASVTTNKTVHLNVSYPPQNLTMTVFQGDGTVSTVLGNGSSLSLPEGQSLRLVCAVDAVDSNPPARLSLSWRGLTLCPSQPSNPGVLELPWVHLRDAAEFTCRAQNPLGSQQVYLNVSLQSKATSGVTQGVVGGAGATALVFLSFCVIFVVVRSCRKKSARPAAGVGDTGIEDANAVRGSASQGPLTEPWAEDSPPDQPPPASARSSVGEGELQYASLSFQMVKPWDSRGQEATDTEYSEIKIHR

Trypanosoma cruzi = assay: Trypanosoma cruzi phosphomannomutase and mannose-1-phosphate guanylyltransferase assay; format: functional; conditions: 10 µM
[5] = target: T2, Arginase-2, mitochondrial (Homo sapiens) (UniProt P78540); assay: in vitro enzyme assay to detect the production of urea directly proportional to the activity of Arginase II; format: functional; conditions: 33.3 µM; further: in the data most compounds retested in dose-response had high values
T2 sequence (whole entry): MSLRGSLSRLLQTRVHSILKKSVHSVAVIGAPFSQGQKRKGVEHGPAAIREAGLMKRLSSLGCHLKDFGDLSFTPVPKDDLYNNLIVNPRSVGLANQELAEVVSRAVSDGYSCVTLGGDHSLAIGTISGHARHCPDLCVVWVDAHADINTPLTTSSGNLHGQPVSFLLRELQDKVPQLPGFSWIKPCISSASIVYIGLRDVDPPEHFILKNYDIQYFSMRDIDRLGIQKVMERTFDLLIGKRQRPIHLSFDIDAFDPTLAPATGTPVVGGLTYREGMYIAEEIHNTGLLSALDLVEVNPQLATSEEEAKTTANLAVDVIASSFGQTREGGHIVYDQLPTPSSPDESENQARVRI

[6] = target: T3, Proteasome subunit beta (Trypanosoma cruzi) (UniProt O96673); assay: Trypanosoma cruzi proteasome chymotrypsin-like activity (TcProtChymo) assay.; further: in the data most compounds retested in dose-response had high values; format: functional; conditions: 9.37 µM
T3 sequence (whole entry): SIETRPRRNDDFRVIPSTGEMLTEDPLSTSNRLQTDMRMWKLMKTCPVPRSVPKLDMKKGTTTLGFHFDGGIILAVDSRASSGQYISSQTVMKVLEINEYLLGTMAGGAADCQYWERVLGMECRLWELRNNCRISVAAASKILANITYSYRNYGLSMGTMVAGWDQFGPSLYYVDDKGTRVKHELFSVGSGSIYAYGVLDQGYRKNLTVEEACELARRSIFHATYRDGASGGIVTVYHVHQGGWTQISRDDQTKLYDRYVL

Homo sapiens = species: Homo sapiens; assay: To identify inhibition of the IFN signalling (Jak-Stat) pathway via expression of an eGFP reporter gene under the control of an IFN-stimulated response element (ISRE) containing MxA promoter.; format: functional; conditions: 30 µM
[7] = target: T4, Tyrosyl-tRNA synthetase, putative (Trypanosoma cruzi (strain CL Brener)) (UniProt Q4DSP6); assay: Trypanosoma cruzi tyrosyl tRNA synthetase (TcYRS) _High Tyrosine SOP; format: functional; conditions: 30 µM; further: in the data most compounds retested in dose-response had high values
T4 sequence (whole entry): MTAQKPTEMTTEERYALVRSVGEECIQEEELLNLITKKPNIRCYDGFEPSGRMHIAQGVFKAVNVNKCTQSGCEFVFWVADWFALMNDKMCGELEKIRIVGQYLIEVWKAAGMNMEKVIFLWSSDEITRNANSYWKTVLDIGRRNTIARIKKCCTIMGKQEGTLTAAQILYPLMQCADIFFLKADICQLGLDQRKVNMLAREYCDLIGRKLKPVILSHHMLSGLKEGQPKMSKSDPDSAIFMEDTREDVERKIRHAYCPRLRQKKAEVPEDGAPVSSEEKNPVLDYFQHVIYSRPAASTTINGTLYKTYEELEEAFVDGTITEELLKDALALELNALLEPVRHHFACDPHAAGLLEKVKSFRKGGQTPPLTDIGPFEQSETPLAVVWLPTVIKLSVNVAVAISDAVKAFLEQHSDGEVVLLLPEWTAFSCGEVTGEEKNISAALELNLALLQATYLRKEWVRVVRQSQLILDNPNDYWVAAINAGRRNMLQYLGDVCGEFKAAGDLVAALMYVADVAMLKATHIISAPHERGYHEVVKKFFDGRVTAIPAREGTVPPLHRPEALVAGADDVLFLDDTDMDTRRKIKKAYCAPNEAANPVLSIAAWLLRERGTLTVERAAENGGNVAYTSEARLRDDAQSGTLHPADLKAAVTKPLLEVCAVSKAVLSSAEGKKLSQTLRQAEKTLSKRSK

[8] = target: T4, Tyrosyl-tRNA synthetase, putative (Trypanosoma cruzi (strain CL Brener)); assay: Trypanosoma cruzi tyrosyl tRNA synthetase (TcYRS) SOP; format: functional; conditions: 30 µM
[9] = target: Chromo domain-containing protein 1 (Saccharomyces cerevisiae (strain ATCC 204508 / S288c) (Baker's yeast)) (UniProt P32657); assay: ScCHD-1 Enzyme Inhibition Assay; format: functional; conditions: 30 µM; further: in the data most compounds retested in dose-response had high values
Chain of Chromo domain-containing protein 1 (Saccharomyces cerevisiae (strain ATCC 204508 / S288c) (Baker's yeast)) (P32657 whole entry, the tested form may be a part): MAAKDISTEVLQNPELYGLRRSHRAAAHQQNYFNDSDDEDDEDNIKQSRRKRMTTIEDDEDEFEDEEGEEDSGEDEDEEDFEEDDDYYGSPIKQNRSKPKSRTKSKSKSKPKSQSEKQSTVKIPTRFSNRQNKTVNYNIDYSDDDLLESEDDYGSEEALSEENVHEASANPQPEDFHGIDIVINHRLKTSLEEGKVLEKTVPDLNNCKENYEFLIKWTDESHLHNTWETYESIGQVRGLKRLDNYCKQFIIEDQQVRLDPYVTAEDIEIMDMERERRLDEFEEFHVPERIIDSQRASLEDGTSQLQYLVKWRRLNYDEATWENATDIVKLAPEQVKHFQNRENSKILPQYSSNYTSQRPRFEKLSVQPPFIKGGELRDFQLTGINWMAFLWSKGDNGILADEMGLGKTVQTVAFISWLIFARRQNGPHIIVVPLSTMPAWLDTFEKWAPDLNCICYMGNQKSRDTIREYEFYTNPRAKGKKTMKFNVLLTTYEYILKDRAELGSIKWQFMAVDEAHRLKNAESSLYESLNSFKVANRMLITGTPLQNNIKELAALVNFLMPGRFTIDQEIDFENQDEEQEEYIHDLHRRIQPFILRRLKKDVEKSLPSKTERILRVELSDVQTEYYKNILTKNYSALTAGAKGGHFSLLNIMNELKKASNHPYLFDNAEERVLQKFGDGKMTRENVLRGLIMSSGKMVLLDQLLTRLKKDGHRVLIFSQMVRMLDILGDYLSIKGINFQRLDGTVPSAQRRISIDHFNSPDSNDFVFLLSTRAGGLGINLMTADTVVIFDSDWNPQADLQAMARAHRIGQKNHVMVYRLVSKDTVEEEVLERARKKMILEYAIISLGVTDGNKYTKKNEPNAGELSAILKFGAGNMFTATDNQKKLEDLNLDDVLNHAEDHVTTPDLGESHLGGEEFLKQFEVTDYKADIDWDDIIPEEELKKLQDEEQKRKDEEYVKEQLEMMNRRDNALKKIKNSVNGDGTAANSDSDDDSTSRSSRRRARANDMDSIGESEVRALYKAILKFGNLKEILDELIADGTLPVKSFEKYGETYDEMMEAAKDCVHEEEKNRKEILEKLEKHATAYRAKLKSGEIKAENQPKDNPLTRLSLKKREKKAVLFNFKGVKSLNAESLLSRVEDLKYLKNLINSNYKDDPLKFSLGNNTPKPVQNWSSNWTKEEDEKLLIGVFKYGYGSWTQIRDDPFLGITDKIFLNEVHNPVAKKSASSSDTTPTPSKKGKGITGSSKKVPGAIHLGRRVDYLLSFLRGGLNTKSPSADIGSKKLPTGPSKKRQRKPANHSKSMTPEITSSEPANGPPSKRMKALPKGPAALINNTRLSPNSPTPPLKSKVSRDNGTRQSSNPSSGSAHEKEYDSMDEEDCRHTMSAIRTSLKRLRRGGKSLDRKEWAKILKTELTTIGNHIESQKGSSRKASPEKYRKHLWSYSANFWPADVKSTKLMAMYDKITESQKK

Chain of Protein translocase subunit SecA (Escherichia coli (strain K12)) (P10408 whole entry): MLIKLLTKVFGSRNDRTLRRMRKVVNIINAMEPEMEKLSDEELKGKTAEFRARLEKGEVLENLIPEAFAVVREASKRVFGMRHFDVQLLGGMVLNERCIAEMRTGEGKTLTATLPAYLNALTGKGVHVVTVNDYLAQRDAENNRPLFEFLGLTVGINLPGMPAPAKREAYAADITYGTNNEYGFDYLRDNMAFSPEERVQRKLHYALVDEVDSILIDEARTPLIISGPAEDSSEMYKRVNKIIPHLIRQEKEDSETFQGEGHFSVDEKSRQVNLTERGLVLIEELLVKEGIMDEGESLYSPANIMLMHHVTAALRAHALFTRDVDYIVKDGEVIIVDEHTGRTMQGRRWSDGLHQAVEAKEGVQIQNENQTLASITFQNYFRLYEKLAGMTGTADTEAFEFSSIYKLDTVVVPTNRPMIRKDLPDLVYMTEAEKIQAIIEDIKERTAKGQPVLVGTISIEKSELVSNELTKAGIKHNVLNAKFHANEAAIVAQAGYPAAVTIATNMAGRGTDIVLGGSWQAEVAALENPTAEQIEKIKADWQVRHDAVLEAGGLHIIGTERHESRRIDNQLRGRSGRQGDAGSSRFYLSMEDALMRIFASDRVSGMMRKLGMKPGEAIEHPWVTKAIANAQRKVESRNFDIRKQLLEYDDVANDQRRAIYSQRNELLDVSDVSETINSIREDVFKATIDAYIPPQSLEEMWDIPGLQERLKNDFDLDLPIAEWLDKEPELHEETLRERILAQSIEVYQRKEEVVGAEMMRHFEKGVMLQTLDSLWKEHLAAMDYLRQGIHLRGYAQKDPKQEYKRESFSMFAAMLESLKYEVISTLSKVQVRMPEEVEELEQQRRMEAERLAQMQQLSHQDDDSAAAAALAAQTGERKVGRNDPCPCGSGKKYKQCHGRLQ

## NC(=O)c1cnn2c1NCC(CNCCCOc1ccccc1F)C2 (stereo not given)
[1]
  Percent Effect: -2.54%
[2]
  Percent Effect: 5.26%
[3]
  Percent Effect: 0.424%
[4]
  Percent Effect: 14.6%
Trypanosoma cruzi
  Percent Effect: 3.38%
[5]
  Percent Effect: -1.15%
[6]
  Percent Effect: 0.167%
Homo sapiens
  Percent Effect: 2.29%
[7]
  Percent Effect: 9.31%
[8]
  Percent Effect: 12.2%
[9]
  Percent Effect: -10.9%

## Cc1cnn(CCC(=O)N2CCOC(c3nc(C(C)(C)C)n[nH]3)C2)c1 (stereo not given)
[1]
  Percent Effect: -3.54%
[2]
  Percent Effect: -6.94%
[3]
  Percent Effect: 7.25%
[4]
  Percent Effect: 3.02%
Trypanosoma cruzi
  Percent Effect: -3.6%
[5]
  Percent Effect: -0.883%
[6]
  Percent Effect: 5.26%
Homo sapiens
  Percent Effect: 20.6%
[7]
  Percent Effect: -1.05%
[8]
  Percent Effect: -10.3%
[9]
  Percent Effect: -1.3%

## CCN1C(=O)C(C)(C)c2cc(NC(=O)c3ccco3)ccc21
[1]
  Percent Effect: -5.66%
[2]
  Percent Effect: 10.4%
[3]
  Percent Effect: 17.2%
[4]
  Percent Effect: 5.8%
Trypanosoma cruzi
  Percent Effect: 1.48%
[5]
  Percent Effect: -13.8%
[6]
  Percent Effect: 12.7%
Homo sapiens
  Percent Effect: 19.7%
[7]
  Percent Effect: 12.9%
[8]
  Percent Effect: 21%
[9]
  Percent Effect: 0.612%

## FC(F)(F)c1cccc(C2(CNCc3ccncc3)CCOCC2)c1
[1]
  Percent Effect: -0.743%
[2]
  Percent Effect: 10.8%
[3]
  Percent Effect: -6.5%
[4]
  Percent Effect: -1.68%
Trypanosoma cruzi
  Percent Effect: -2.34%
[5]
  Percent Effect: -1.67%
[6]
  Percent Effect: 13.9%
Homo sapiens
  Percent Effect: 23.6%
[7]
  Percent Effect: 7.92%
[8]
  Percent Effect: 11%
[9]
  Percent Effect: 16.9%

## O=C(c1ccnnc1)N1C[C@H]2CCC[C@@]2(COCC2CCOCC2)C1
[1]
  Percent Effect: -1.23%
[2]
  Percent Effect: -16.2%
[3]
  Percent Effect: 2.91%
[4]
  Percent Effect: 1.16%
Trypanosoma cruzi
  Percent Effect: 7.72%
[5]
  Percent Effect: -2.87%
[6]
  Percent Effect: 9.04%
Homo sapiens
  Percent Effect: -6.27%
[7]
  Percent Effect: -1.08%
[8]
  Percent Effect: 5.13%
[9]
  Percent Effect: 0.739%

## CN(C(=O)c1cc(Cl)c[nH]1)C1CCN(c2ccccn2)CC1
[1]
  Percent Effect: -4.94%
[2]
  Percent Effect: -2.6%
[3]
  Percent Effect: -2.5%
[4]
  Percent Effect: -14.5%
Trypanosoma cruzi
  Percent Effect: 6.17%
[5]
  Percent Effect: -4%
[6]
  Percent Effect: 9.46%
Homo sapiens
  Percent Effect: -0.502%
[7]
  Percent Effect: 13.3%
[8]
  Percent Effect: 23.5%
[9]
  Percent Effect: -20.8%

## COCC1c2nnn(CC3CC3)c2CCN1C(=O)c1cccc(F)c1 (stereo not given)
[1]
  Percent Effect: -5.76%
[2]
  Percent Effect: 0%
[3]
  Percent Effect: -4.62%
[4]
  Percent Effect: 0.968%
Trypanosoma cruzi
  Percent Effect: -4.59%
[5]
  Percent Effect: -0.248%
[6]
  Percent Effect: 3%
Homo sapiens
  Percent Effect: 10%
[7]
  Percent Effect: 5.38%
[8]
  Percent Effect: 6.17%
[9]
  Percent Effect: 1.63%

## O=C(NCc1cccnc1)C1CC(=O)N(CC2CC2)C1 (stereo not given)
[1]
  Percent Effect: -5.33%
[2]
  Percent Effect: 15.6%
[3]
  Percent Effect: -0.688%
[4]
  Percent Effect: -14.6%
Trypanosoma cruzi
  Percent Effect: 6.37%
[5]
  Percent Effect: -1.05%
[6]
  Percent Effect: 17.7%
Homo sapiens
  Percent Effect: 4.16%
[7]
  Percent Effect: 4.76%
[8]
  Percent Effect: 21.2%
[9]
  Percent Effect: -21.7%

## CC(C)N(C)Cc1cn2c(n1)CN(C(=O)Cc1ccsc1)CC2
[1]
  Percent Effect: -5.71%
[2]
  Percent Effect: 2.74%
[3]
  Percent Effect: 3.83%
[4]
  Percent Effect: 1.25%
Trypanosoma cruzi
  Percent Effect: -2.78%
[5]
  Percent Effect: -2%
[6]
  Percent Effect: 7.28%
Homo sapiens
  Percent Effect: -1.74%
[7]
  Percent Effect: 5.21%
[8]
  Percent Effect: 6.17%
[9]
  Percent Effect: -0.437%

## O=C1CC2(CCN(c3nncs3)C2)CN1c1ccccc1 (stereo not given)
[1]
  Percent Effect: -2.98%
[2]
  Percent Effect: 5.41%
[3]
  Percent Effect: -3.44%
[4]
  Percent Effect: 2.02%
Trypanosoma cruzi
  Percent Effect: -5.66%
[5]
  Percent Effect: 4.58%
[6]
  Percent Effect: 12.4%
Homo sapiens
  Percent Effect: -3.33%
[7]
  Percent Effect: 4.95%
[8]
  Percent Effect: 11%
[9]
  Percent Effect: 0.436%

Source: ChEMBL document CHEMBL3988442, “University of Dundee, Small-Polar-MMV Screening Library” (2021)
